Experimental data as given in PubChem BioAssay (Tox21).
Results filed as inconclusive are left out. The source made the active and inactive calls. Unless noted, calls come from the whole dose curve; as a rule, active = well fitted curve in the direction sought with a large enough effect in the repeat runs; inconclusive = weak or mixed curves; inactive = no such curve, though single readings can be large; an effect the other way counts as inactive or inconclusive.

Assays:
[1] = qHTS RealTime-Glo MT Cell Viability Assay in HEK293 cells - 24 hour (AID 1224886); note: nearly all actives have a fitted effect of over 50% in size; note: potency is the fitted concentration of half-maximal effect
Method in brief: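 Luminescence generated by NanoLuc from substrate produced by living HEK293 cells served as the viability signal. Each value reflects the reading at its stated time point during continuous 40 h compound exposure at 37 C.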

[2] = qHTS RealTime-Glo MT Cell Viability Assay in HEK293 cells - 8 hour (AID 1224887); note: nearly all actives have a fitted effect of over 50% in size; note: potency is the fitted concentration of half-maximal effect
Method in brief: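 HEK293 + NanoLuc + prosubstrate, 600 cells/well; 5 h, 37 C/5% CO2; compound 23 nL in DMSO by pintool; 37 C; luminescence read at 0, 8, 16, 24, 32 and 40 h time points.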

[3] = qHTS RealTime-Glo MT Cell Viability Assay in HepG2 cells - 0 hour (AID 1224889); note: nearly all actives have a fitted effect of over 50% in size
Method in brief: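 Tox21 10K library screened in qHTS format on HepG2 cells carrying RealTime-Glo reagents. Compounds were added after a 5 h preincubation, and the luminescent signal from continuous culture was measured repeatedly during 40 h treatment.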

[4] = A CellTox Green Cytotoxicity Assay to monitor cytotoxicity in HepG2 cells - 8 hour (AID 1224890); note: nearly all actives have a fitted effect of over 45% in size; note: potency is the fitted concentration of half-maximal effect
Method in brief: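 Measurements at 0, 8, 16, 24, 32 and 40 h of treatment captured CellTox Green fluorescence in HepG2 cells that had been co-plated with reagent and preincubated 5 h at 37 C/5% CO2.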

[5] = qHTS assay to identify small molecule antagonists of the estrogen receptor alpha (ER-alpha) signaling pathway using the BG1 cell line in the presence of 0.1 nM 17-beta-estradiol - cell viability counter screen (AID 1259241); note: nearly all actives have a fitted effect of over 40% in size; note: potency is the fitted concentration of half-maximal effect
Method in brief: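 VM7Luc4E2 cells (endogenous full-length ER-alpha, 4xERE-luciferase), cultured 5 days in charcoal-stripped serum, exposed to compounds with 0.1 nM 17beta-estradiol (final) for 22 hr at 37C. Viability read in same wells as live-cell protease fluorescence after 30 min.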

[6] = qHTS assay to identify small molecule antagonists of the androgen receptor (AR) signaling pathway using the MDA cell line in the presence of 0.5 nM R1881 - cell viability counter screen (AID 1259242); note: nearly all actives have a fitted effect of over 45% in size; note: potency is the fitted concentration of half-maximal effect
Method in brief: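 Concentration-response screen of compounds for toxicity in MDA-kb2 reporter cells: 16 hr at 37C with 0.5 nM R1881, endpoint live-cell protease fluorescence measured in the reporter wells.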

[7] = biological target: Androgen receptor (Homo sapiens) (UniProt P10275); test: qHTS assay to identify small molecule antagonists of the androgen receptor (AR) signaling pathway using the MDA cell line in the presence of 0.5 nM R1881 (AID 1259243); note: nearly all actives have a fitted effect of over 50% in size; note: potency is the fitted concentration of half-maximal effect
Method in brief: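 With R1881 held at 0.5 nM (final), compound effects on MMTV-luciferase expression in MDA-kb2 cells were scored by luminescence after a 16 hr, 37C incubation.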

[8] = biological target: Estrogen receptor (Homo sapiens) (UniProt P03372); test: qHTS assay to identify small molecule antagonists of the estrogen receptor alpha (ER-alpha) signaling pathway using the BG1 cell line in the presence of 0.1 nM 17-beta-estradiol (AID 1259244); note: nearly all actives have a fitted effect of over 50% in size; note: potency is the fitted concentration of half-maximal effect
Method in brief: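 Compounds were tested against 0.1 nM (final) 17beta-estradiol in VM7Luc4E2 cells, which express full-length ER-alpha and an ERE-luciferase reporter; luminescence was recorded following 22 h exposure.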

[9] = qHTS assay to identify small molecule agonists of the sonic hedgehog signaling (Shh) pathway - cell viability counter screen (AID 1259366); note: nearly all actives have a fitted effect of over 50% in size; note: potency is the fitted concentration of half-maximal effect
Method in brief: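 NIH/3T3-derived Gli1-Luc reporter cells, 2,000 per well, received compound after 4 h and were treated about 23 h at 37C. Viability measured in the same wells by CellTiter-Fluor fluorescence after 1 h.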

[10] = qHTS assay to identify small molecule antagonists of the sonic hedgehog signaling (Shh) pathway - cell viability counter screen (AID 1259367); note: nearly all actives have a fitted effect of over 55% in size; note: potency is the fitted concentration of half-maximal effect
Method in brief: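 CellTiter-Fluor signal in conditioned medium-stimulated 3T3 Gli1-Luc cells, 23 hr compound exposure, 37C.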

[11] = qHTS assay to identify small molecule agonists of the sonic hedgehog signaling (Shh) pathway (AID 1259368; calls by dose curve;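 note: NIH/3T3-derived 3T3Gli1-Luc cells carrying a stable Gli1-driven firefly luciferase reporter; series mostly up to about 92 µM; nearly all actives have a fitted effect of over 15% in size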)
Method in brief: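 Hedgehog pathway agonism scored by increased firefly luciferase luminescence in 3T3Gli1-Luc cells treated 24 hr at 37 C; detection used a 30 min room-temperature reagent incubation.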

[12] = qHTS assay to identify small molecule antagonists of the sonic hedgehog signaling (Shh) pathway (AID 1259369; calls by dose curve; note: nearly all actives have a fitted effect of over 45% in size; note: potency is the fitted concentration of half-maximal effect)
Method in brief: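 NIH/3T3 stable Gli1-Luc clone, 2,000 cells/well, 4hr settle; cpd + conditioned medium 24hr; Luc reagent 30min RT; luminescence.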

[13] = biological target: Estrogen receptor beta (Homo sapiens) (UniProt Q92731); test: qHTS assay to identify small molecule agonists of the estrogen receptor beta (ER-beta) signaling pathway (AID 1259377; active = well fitted activation curve with a large enough effect in the signal ratio in the repeat runs, not every such curve was filed as active; the % refers to the signal ratio)
Method in brief: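 ER-beta-UAS-bla HEK293T cells in medium with 2% charcoal-stripped FBS were exposed to compounds for 16 h at 37C. Beta-lactamase reporter activity was read as fluorescence after 2 h with LiveBLAzer B/G FRET substrate at room temperature.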

[14] = biological target: Estrogen receptor beta (Homo sapiens) (UniProt Q92731); test: qHTS assay to identify small molecule antagonists of the estrogen receptor beta (ER-beta) signaling pathway (AID 1259378; active = well fitted inhibition curve with a large enough effect in the signal ratio in the repeat runs, not every such curve was filed as active; the % refers to the signal ratio; note: potency is the fitted concentration of half-maximal effect)
Method in brief: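 Antagonist mode: compounds added to beta-lactamase reporter HEK293T ER-beta-UAS cells stimulated with E2 (1nM final), 16 hr at 37C. LiveBLAzer B/G FRET substrate, 2 hours room temperature, fluorescence read-out.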

[15] = qHTS assay to identify small molecule agonists of the estrogen receptor beta (ER-beta) signaling pathway - cell viability counter screen (AID 1259380); note: nearly all actives have a fitted effect of over 30% in size; note: potency is the fitted concentration of half-maximal effect
Method in brief: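 Measured: luminescence from CellTiter-Glo after 30 min at room temperature, added to wells already read for the LiveBLAzer FRET reporter (2 hr substrate); ER-beta-UAS-bla HEK293T cells had 16 hr compound treatment at 37C, 5% CO2.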

[16] = A CellTox Green Cytotoxicity Assay to monitor cytotoxicity in HEK293 cells - 16 hour (AID 1224888); note: nearly all actives have a fitted effect of over 35% in size; note: potency is the fitted concentration of half-maximal effect
Method in brief: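 Tox21 screen in HEK293: membrane-impermeant cyanine dye fluoresces on binding dead-cell DNA; compound pinned 5 h post-seeding, plates held at 37 C, signal read repeatedly through 40 h.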

[17] = qHTS assay to identify small molecule phospholipidosis (PLD) inducers (AID 1259344; active = well fitted curve in the direction sought with a large enough effect; an effect the other way counts as inactive or inconclusive)
Method in brief: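 Accumulated phospholipid, stained red by LipidTOX during 24 h compound treatment of HepG2 cells at 37 C, is quantified from images as pit number and intensity, normalised per cell using Hoechst-stained nuclei.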

[18] = qHTS assay to identify small molecule HDAC inhibitors (AID 1259364);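 note: wild-type HCT-116 cells with endogenous class I/II HDAC activity; top concentration of the series differs between compounds; nearly all actives have a fitted effect of over 45% in size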
Method in brief: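 Screening used wild-type human colon HCT-116 cells incubated overnight, dosed with compounds for 2 hours, and assayed with a homogeneous luminogenic HDAC I/II reagent for 30 minutes at room temperature.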

[19] = qHTS assay to identify small molecule agonists of the androgen receptor (AR) signaling pathway in the presence of an antagonist - cell viability counter screen (AID 1259379); note: nearly all actives have a fitted effect of over 25% in size; note: potency is the fitted concentration of half-maximal effect
Method in brief: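 MDA-kb2 viability measured by CellTiter-Fluor fluorescence in the same wells as the luciferase signal; nilutamide 3.0uM final; 15-point compound titration; 16 hr at 37C.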

[20] = qHTS assay to identify small molecule HDAC inhibitors - cell viability counter screen (AID 1259365)
Method in brief: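 Wild-type HCT-116 cells, 1,500/well, cultured overnight, then compound-treated 2 h at 37 C. Viability measured as ATP luminescence with CellTiter-Glo after 30 min at room temperature.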

Measured: Potency

Sequence of Estrogen receptor (Homo sapiens) (P03372 whole entry, looked up): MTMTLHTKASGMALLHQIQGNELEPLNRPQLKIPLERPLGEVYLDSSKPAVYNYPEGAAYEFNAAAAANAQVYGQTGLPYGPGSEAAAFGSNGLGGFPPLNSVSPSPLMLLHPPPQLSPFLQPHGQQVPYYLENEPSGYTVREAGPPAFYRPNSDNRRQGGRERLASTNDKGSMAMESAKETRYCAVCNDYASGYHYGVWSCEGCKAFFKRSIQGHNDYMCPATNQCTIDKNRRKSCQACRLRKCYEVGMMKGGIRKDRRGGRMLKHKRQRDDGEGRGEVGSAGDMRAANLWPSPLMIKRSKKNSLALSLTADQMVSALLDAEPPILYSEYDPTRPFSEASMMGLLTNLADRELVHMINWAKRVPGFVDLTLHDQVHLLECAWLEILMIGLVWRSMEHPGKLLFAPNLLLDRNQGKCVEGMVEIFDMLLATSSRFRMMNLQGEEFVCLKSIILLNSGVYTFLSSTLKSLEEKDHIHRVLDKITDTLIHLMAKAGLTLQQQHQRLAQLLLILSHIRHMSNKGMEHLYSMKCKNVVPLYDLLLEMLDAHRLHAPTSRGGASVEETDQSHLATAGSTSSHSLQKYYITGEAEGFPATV
Sequence of Estrogen receptor beta (Homo sapiens) (Q92731 whole entry, looked up): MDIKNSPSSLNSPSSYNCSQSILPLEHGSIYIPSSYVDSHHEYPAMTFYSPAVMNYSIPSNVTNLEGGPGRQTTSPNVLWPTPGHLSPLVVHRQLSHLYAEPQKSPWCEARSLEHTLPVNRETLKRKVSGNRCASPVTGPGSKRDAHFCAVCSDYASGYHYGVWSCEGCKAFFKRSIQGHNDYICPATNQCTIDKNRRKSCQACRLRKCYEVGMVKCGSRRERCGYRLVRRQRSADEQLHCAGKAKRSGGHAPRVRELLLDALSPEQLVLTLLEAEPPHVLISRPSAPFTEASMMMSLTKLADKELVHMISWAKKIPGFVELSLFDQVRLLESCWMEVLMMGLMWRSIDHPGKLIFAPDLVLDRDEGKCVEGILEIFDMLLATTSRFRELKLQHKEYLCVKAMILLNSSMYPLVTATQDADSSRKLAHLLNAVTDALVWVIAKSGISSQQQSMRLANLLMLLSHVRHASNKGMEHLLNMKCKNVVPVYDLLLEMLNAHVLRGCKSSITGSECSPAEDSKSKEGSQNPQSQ
Sequence of Androgen receptor (Homo sapiens) (P10275 whole entry, looked up): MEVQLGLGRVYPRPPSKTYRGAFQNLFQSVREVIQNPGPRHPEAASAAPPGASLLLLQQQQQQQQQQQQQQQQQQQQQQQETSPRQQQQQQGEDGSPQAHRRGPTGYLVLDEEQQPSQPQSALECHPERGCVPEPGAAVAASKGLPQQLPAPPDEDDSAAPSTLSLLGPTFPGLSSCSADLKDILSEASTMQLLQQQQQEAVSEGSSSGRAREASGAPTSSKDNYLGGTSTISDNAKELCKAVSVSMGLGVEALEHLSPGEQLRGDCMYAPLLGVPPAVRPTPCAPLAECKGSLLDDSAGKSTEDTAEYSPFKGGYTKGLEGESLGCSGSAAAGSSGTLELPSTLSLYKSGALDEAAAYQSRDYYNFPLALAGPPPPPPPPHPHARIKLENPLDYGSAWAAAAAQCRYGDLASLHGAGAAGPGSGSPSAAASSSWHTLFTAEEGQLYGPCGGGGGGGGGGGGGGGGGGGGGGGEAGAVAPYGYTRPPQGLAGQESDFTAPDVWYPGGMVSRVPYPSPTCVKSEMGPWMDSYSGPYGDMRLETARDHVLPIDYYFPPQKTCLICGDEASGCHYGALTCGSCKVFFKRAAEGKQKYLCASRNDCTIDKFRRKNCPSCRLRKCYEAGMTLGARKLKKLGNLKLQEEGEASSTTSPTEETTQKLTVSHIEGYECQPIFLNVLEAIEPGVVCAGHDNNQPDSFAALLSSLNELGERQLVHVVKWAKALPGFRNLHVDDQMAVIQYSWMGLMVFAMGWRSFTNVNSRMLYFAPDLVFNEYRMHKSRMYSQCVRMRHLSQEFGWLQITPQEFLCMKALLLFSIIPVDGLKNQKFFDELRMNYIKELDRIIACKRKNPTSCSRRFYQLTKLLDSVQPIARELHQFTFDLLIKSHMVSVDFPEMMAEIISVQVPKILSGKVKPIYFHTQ

O=C1C=CC(=O)N1c1cccc(N2C(=O)C=CC2=O)c1
inactive: [3] | [11] | [13]
active: [1] 11 µM | [2] 19.5 µM | [4] 17.4 µM | [5] 68.6 µM | [6] 61.1 µM | [7] 61.1 µM | [8] 61.1 µM | [9] 8.63 µM | [10] 7.7 µM | [12] 1.72 µM | [14] 61.1 µM | [15] 61.1 µM

CN(C/C=C/c1ccccc1)Cc1cccc2ccccc12
active: [16] 19 µM | [4] 23.9 µM
not listed: [1] | [7] | [15] | [20]
inactive: all other assays above

COc1c(Br)cc(Br)c(C)c1Br
not listed: [3] | [7] | [8] | [13] | [14] | [17]
inactive: all other assays above

COc1cc(/C=C/C(=O)CC(=O)/C=C/c2ccc(O)c(OC)c2)ccc1O
inactive: [5] | [17]
active: [1] 31.1 µM | [2] 6.96 µM | [16] 49.3 µM | [4] 49.3 µM | [7] 15.4 µM | [9] 30.8 µM | [10] 24.5 µM | [12] 8.69 µM | [19] 54.8 µM | [15] 69 µM

CC(C)=CCC[C@H](C)CC=O
not listed: [7] | [8] | [13] | [14] | [16] | [17]
inactive: all other assays above

Cc1cc(Br)ccc1NC(=O)CCl
inactive: [16] | [3] | [4] | [8] | [18] | [20] | [11]
active: [2] 24.5 µM | [5] 61.1 µM | [6] 48.6 µM | [9] 9.69 µM | [10] 19.3 µM | [12] 4.33 µM | [19] 54.5 µM

CC(C=O)c1ccccc1 (centres undefined)
not listed: [1] | [17]
inactive: all other assays above

CC(O)(c1ccc(Cl)cc1)c1ccc(Cl)cc1
inactive: [3] | [6] | [18] | [20] | [9] | [11] | [13] | [19]
active: [1] 24.5 µM | [2] 34.7 µM | [4] 54.9 µM | [12] 43.3 µM

CC(c1cc(C(C)(C)C)cc(C(C)(C)C)c1O)c1cc(C(C)(C)C)cc(C(C)(C)C)c1O
not listed: [1] | [7] | [15] | [17]
inactive: all other assays above

CN1CCN(CCCN2c3ccccc3Sc3ccc(C(F)(F)F)cc32)CC1
active: [1] 23.9 µM | [2] 23.9 µM | [16] 23.9 µM | [9] 26.6 µM | [12] 10.6 µM | [15] 15 µM
inactive: [5] | [18] | [20] | [10] | [11]

CSc1nnc(C(C)(C)C)c(=O)[nH]1
not listed: [1] | [7] | [17]
inactive: all other assays above

Nc1ccc2c(S(=O)(=O)O)cccc2c1S(=O)(=O)O
not listed: [3] | [5] | [7] | [8] | [13] | [14] | [17]
inactive: all other assays above

Cn1ccnc1
not listed: [1] | [7] | [17]
inactive: all other assays above

[Cl][Dy]([Cl])[Cl]
active: [12] 8.63 µM
not listed: [1] | [7] | [9] | [13] | [14] | [17]
inactive: all other assays above

CCCCCCCCCCCCCCCCCCNC(=O)OC1CCN(C(=O)OC[C@H](COC(=O)N(Cc2cccc[n+]2CC)C(=O)c2ccccc2OC)OC)CC1
inactive: [3] | [18] | [20] | [9] | [10] | [11]
active: [1] 10.7 µM | [2] 21.3 µM | [8] 29.8 µM | [12] 26.6 µM | [19] 26.6 µM

CC(=O)[C@]1(O)Cc2c(O)c3c(c(O)c2[C@@H](O[C@H]2C[C@H](N)[C@H](O)[C@H](C)O2)C1)C(=O)c1ccccc1C3=O
inactive: [16] | [3] | [8] | [18] | [20] | [11]
active: [1] 0.12 µM | [4] 23.9 µM | [5] 10.6 µM | [7] 0.531 µM | [9] 0.944 µM | [10] 1.19 µM | [12] 0.0133 µM | [19] 9.44 µM | [15] 2.66 µM
